# Shown are actives, neighbours in structure and some others; about 4.1% of the full set was active somewhere.
# AmpC detergent: blocks E. coli AmpC beta-lactamase in detergent assay. P00811. AmpC hydrolysis of nitrocefin, absorbance 480 nm, 0.01% Triton. Potency, µM (doses to about 114 µM), without a hit: at the highest dose activity change, negative = inhibition, hits mostly inhibitors. hit rate 0.041% among 370,000;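 note: 0% = no-compound wells and -100% = no-enzyme wells; nearly all actives have a fitted effect of over 25% in size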
# Target sequence (P00811 whole entry, looked up): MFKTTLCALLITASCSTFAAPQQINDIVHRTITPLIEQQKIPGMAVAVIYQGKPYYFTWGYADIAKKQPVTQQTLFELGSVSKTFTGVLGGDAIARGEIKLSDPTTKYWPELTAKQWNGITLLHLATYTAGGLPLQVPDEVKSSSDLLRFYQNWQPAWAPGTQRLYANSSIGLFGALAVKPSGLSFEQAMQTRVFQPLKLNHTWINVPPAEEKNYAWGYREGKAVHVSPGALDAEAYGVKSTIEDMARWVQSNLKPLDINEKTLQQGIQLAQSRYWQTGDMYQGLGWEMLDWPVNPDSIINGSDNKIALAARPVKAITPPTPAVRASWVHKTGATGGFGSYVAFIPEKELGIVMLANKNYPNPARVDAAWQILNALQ
#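 20 mM phosphate pH 7.0 + 0.01% (detergent screen) or 0.0001% Triton X-100; 5.3 nM AmpC reagent; cpd preinc 15 min RT; nitrocefin (800 uM stock) to start; A480 q20 s × 4 min; Activity was normalised to no-enzyme and no-compound control wells.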
# Sm TGR block: inhibitors of Schistosoma mansoni thioredoxin glutathione reductase; Potency, µM (highest dose often 114 µM), for the others: top-dose activity change, negative = inhibition, hits mostly inhibitors; AID 485364; purified TGR, DTNB reduction, TNB absorbance 405 nm; hit rate 3% among 360,000; note: nearly all actives have a fitted effect of over 60% in size
#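 TGR 20 nM + NADPH 100 uM (dispensed conc.), cpd preinc 15 min RT; start with NADPH (500 uM addition) then DTNB (15 mM addition). Kinetic TNB absorbance, 405 nm filter. Four-parameter Hill fit across titration.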
# AMA1-RON2 inh: inhibitors of Plasmodium falciparum AMA1-RON2 interaction. AlphaScreen AMA1-biotinylated RON2 peptide binding. Potency, µM (top dose mostly 58.2 µM), for the others: at the top dose activity change, negative = inhibition, hits mostly inhibitors. hit rate 0.2% among 360,000;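 note: 0% = vehicle wells and -100% = peptide control; nearly all actives have a fitted effect of over 45% in size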
#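 AMA1 (3D7) with his tag at 25 nM final met compounds first, then biotinylated RON2 peptide at 25 nM; detection used donor plus acceptor beads, 10 µg/mL apiece, read by AlphaScreen after 30 min at room temperature.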
# AmpC inh no detg: blocks E. coli AmpC beta-lactamase in detergent-free assay. P00811. AmpC nitrocefin hydrolysis, absorbance 480 nm, 0.0001% Triton. Potency, µM (highest dose often 57.1 µM), for the others: top-dose activity change, negative = inhibition, most hits filed as inhibitors. hit rate 0.52% among 330,000;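 note: plate controls were no compound for no effect and no enzyme for full effect; nearly all actives have a fitted effect of over 20% in size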
#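 20 mM phosphate pH 7.0 + 0.01% (detergent screen) or 0.0001% Triton X-100; 5.3 nM AmpC reagent; cpd preinc 15 min RT; nitrocefin (800 uM stock) to start; A480 q20 s × 4 min; Activity was normalised to no-enzyme and no-compound control wells.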
# FMDV antiviral: antivirals against foot and mouth disease virus; FMDV antiviral cell-based qHTS; Potency, µM (titrated, usually from 57.9 µM), for the others: top-dose activity change, negative = inhibition, usual class: inhibitors; hit rate 1.2% among 410,000; calls by dose curve; tested in HEK293T cells; note: read-out not given here; nearly all actives have a fitted effect of over 45% in size
# * = called active by the depositor; u = inconclusive; x = not tested or not shown; [ ] = another dose, or the depositor's remark. Unless noted, calls come from the whole dose curve; as a rule, active = well fitted curve in the direction sought with a large enough effect; inconclusive = small, poorly fitted or top-dose-only effect, or another doubt; inactive = no such curve, though single readings can be large; an effect the other way counts as inactive or inconclusive. Unless noted, % is set by controls: 0 for no effect and ±100 for the full control effect; potency is the fitted concentration of half-maximal effect.
SMILES,AmpC detergent,Sm TGR block,AMA1-RON2 inh,AmpC inh no detg,FMDV antiviral
CN(CCOC(=O)/C=C/c1ccco1)Cc1ccccc1,6.1%,2.51µM*,-10.7%,-10.9%,12.1%
COn1c2c(c3c4no[n+]([O-])c4ccc31)CCCC2,-0.9%,17.0%,1.2%,-12.8%,x
CC(=O)NC(CCS(C)(=O)=O)C(=O)Nc1cccc2ccccc12 (stereo not given),u,-29.4%,-3.0%,4.47µM*,-11.4%
CN1c2ccc([N+](=O)[O-])cc2N(C)C1(C)c1ccccc1 (stereo not given),0.8%,-8.7%,12.6µM*,-39.1%,0.0%
Cc1nc2ccccc2c(=O)n1/N=C/c1ccc([N+](=O)[O-])o1,1.0%,14.1µM*,x,-23.7%,x
Cc1nc(S(=O)(=O)c2ccc(Cl)cc2Cl)nc2c1CCC2,3.4%,25.1µM*,-12.7%,-9.8%,14.7%
Cc1[nH]c2c(F)cccc2c1CC(=O)NCCN1Cc2ccccc2OC(C)C1 (stereo not given),x,x,x,x,8.6%
COc1ccc(-n2c(CCNC(=O)c3ccccc3C(F)(F)F)nnc2SC)cc1,x,x,x,x,0.1%
Cc1cc(C)cc(NC(=O)c2cc(S(=O)(=O)N3CCCCC3)c[nH]2)c1,-0.1%,-1.3%,x,x,13.9%
CCc1cc(=O)oc2c(C)c3c(cc12)CN(CCc1ccccc1)CO3,11.0%,-30.6%,x,x,-5.6%
O=C(CCc1nc2ccccc2s1)N1CCOc2ccc(CN3CCc4sccc4C3)cc2C1,x,x,x,x,2.2%
COc1cc(/C=C2\C(=O)NC(=O)N(c3ccccc3)C2=O)cc(OC)c1OC,-1.4%,u,-5.5%,-21.7%,u
O=C(c1ccco1)N1CCN(S(=O)(=O)c2ccc(Br)s2)CC1,-11.1%,11.2µM*,5.5%,-17.6%,x
COc1ccc(CNc2n[nH]c(-c3ccco3)n2)cc1OC,-6.4%,-3.8%,x,x,-12.5%
CCOC(=O)N1CCC(NC(=O)c2cnn(-c3ccc(C)cc3)c2-n2cccc2)CC1,17.2%,1.9%,x,x,6.2%
CC1=NOC2(C1)N(C)c1ccccc1C2(C)C (stereo not given),2.2%,-8.6%,1.2%,-3.1%,-0.1%
COc1ccc(CN2CCCC(n3cc(C(=O)N4CCCCC4)nn3)C2)cc1OC (stereo not given),x,x,x,x,13.2%
COc1ccc(/C=C/C(=O)c2cc(F)ccc2OC(=O)c2ccccc2OC)cc1OC,u,-5.1%,-26.4%,121.8%,8.91µM*
Cc1[nH]c2ccccc2c1C(c1ccncc1)N1CCC(C)CC1 (stereo not given),-6.6%,2.51µM*,-9.8%,-2.0%,-28.0%
COC(=O)c1c(C)oc(C)c1S(=O)(=O)NC(C)(C)C,-4.6%,25.1µM*,-19.3%,-0.6%,-1.1%
CC(C)CCNc1nc(-c2ccco2)c2c(c1C#N)CCCC2,-5.0%,39.8µM*,-2.6%,-6.3%,u
COCCN(C)C(=O)c1cnn(-c2ncc3c(n2)-c2ccccc2CCC3)c1C1CC1,x,x,x,x,43.0%
O=C1N=C(N2CCN(c3ccccc3)CC2)S/C1=C/c1ccco1,-0.7%,u,-19.3%,-38.2%,11.1%
Cc1nc(S(=O)(=O)c2cccc(Cl)c2)nc2c1CCC2,u,u,8.6%,-30.2%,-6.9%
Cc1ccc(NN2C(=O)C=C(c3ccccc3)C2=O)cc1,-11.3%,u,7.8%,-27.7%,20µM*
SMILES,AmpC detergent,Sm TGR block,AMA1-RON2 inh,AmpC inh no detg,FMDV antiviral
COc1ccc(-c2nc(-c3ccccn3)ncc2S(C)(=O)=O)cc1,u,-1.1%,75.2%,-9.8%,-5.2%
O=C(CCCC(=O)NCc1ccc(F)cc1)NCc1ccc(F)cc1,u,x,-9.2%,1.2%,35.5µM*
O=Nc1c(-c2c(O)[nH]c3cc(Br)ccc23)[nH]c2ccccc12,u,-11.6%,10µM*,5.62µM*,0.6%
CCOC(=O)CSc1nnc(NCC(=O)OC)c(=O)[nH]1,-2.0%,15.8µM*,50.0%,-12.4%,-1.9%
CC(Sc1nn(-c2ccc(F)cc2)c(=S)s1)C(=O)c1c(N)n(C)c(=O)n(C)c1=O (stereo not given),-0.3%,-0.6%,-8.6%,-22.6%,u
CN1CCN(C(c2ccc(C(F)(F)F)cc2)c2ccc3cccnc3c2O)CC1 (stereo not given),0.3%,0.316µM*,-23.6%,-1.3%,-28.2%
O=c1cc(CN2CCc3ccccc32)nc2sccn12,-12.6%,u,3.3%,-9.5%,4.9%
C#CCN(C[C@@H]1[C@@H](OC(=O)NCc2ccco2)[C@@H](OC(=O)NCc2ccco2)Cn2c(=O)n(CCCCCC)c(=O)n21)S(=O)(=O)c1ccc(C)cc1,x,x,2.2%,x,28.2µM*
CCOCCCn1c(SCC(=O)Nc2ccccc2OC)nc2ccccc2c1=O,-10.8%,-6.3%,2.7%,89.6%,u
Cc1cc(C(=O)CSc2nncs2)c(C)n1Cc1ccco1,7.2%,-25.0%,22.4µM*,-24.2%,-22.4%
CCC1CCCCN1CCCNC(=O)c1ccc2c(c1)N(Cc1ccc(Cl)cc1)C(=O)c1ccccc1S2(=O)=O (stereo not given),14.1%,4.5%,x,x,-14.0%
O=[N+]([O-])c1ccc(Nc2ccc3ccccc3c2)nc1,0.6%,-0.1%,-4.8%,0.316µM*,x
COc1cc(N=c2ssnc2Cl)cc(OC)c1,-2.2%,79.4µM*,3.4%,-14.8%,39.8µM*
C=CCc1c(C)nc2nc(SCC(=O)Nc3ccc(OCC)cc3)nn2c1C,7.0%,8.8%,x,x,-7.8%
CCOc1ccc(C(=O)NCCSc2c(C)[nH]c3ccccc23)cc1OCC,9.2%,6.7%,x,x,-26.6%
Cc1nnc(NC(=O)c2nc(S(=O)(=O)Cc3ccccc3C)ncc2Cl)s1,u,25.1µM*,80.1%,22.4%,25.1µM*
CCOC(=O)N1CCC2(CC1)C(C#N)=C(N)Oc1c2c(C)nn1-c1cccc(Cl)c1,-6.8%,1.12µM*,-3.3%,-42.7%,-2.6%
Cc1nc(SC2CC(=O)N(c3ccccc3)C2=O)n[nH]1 (stereo not given),-5.7%,x,22.7%,32.4%,2.7%
COc1cc(-c2cnc3c(NC=O)cc(-c4ccccc4)cn23)cc(OC)c1OC,x,x,8.2%,x,u
N#CC1(NC(=O)CN2C(=O)c3ccccc3C2=O)CCCCC1,1.8%,0.2%,-10.1%,-7.9%,-2.8%
O=C1NC(=S)N(c2ccccc2F)C(=O)/C1=C\c1cccs1,-2.2%,7.94µM*,-9.1%,-15.1%,31.6µM*
CCS(=O)(=O)C1=NN2C(=N)/C(=C\c3ccc(OS(=O)(=O)c4ccccc4)c(OC)c3)C(=O)N=C2S1,-0.6%,u,x,-40.1%,x
CCC(=O)Nc1cccc(C(=O)/C=C/c2cc(Br)ccc2OC)c1,-8.3%,u,-0.2%,3.2%,8.91µM*
CCCCCCCCCc1ccc(OCCOCCO)cc1,x,x,x,x,11.2µM*

# Compound activity as filed in PubChem.
